# In PubChem BioAssay (NCATS):
# Inconclusive results are not listed. Where a call stands in place of a potency, no number is given. Active and inactive are the calls of the source. Calls come from the whole dose curve; tested in HEK293 reporter line.
# Experiment: qHTS for Inhibitors of the Functional Ribonucleoprotein Complex (vRNP) of Lassa (LASV) Arenavirus: LASV Primary Screen - GLuc reporter signal (AID 1347082); note: nearly all actives have a fitted effect of over 60% in size
# Conditions: LASV minigenome vRNP, Gaussia luciferase reporter; series mostly up to 57.5 µM
row,Structure (SMILES),Potency
1,CN=C(NC#N)NCCSCc1nc[nH]c1C,inactive
2,CCOC(=O)[C@H](CCc1ccccc1)N[C@@H](C)C(=O)N1CCC[C@H]1C(=O)O,inactive
3,O=C1O[C@H](CO)[C@@H](O)[C@H](O)[C@H]1O,inactive
4,Nc1ncnc2c1ncn2[C@@H]1O[C@H](CO)[C@@H](O)[C@H]1O,inactive
5,CNCC(O)c1ccc(O)c(O)c1 (stereo unspecified),inactive
6,COc1ccc(CCN(C)CCCN2CCc3cc(OC)c(OC)cc3CC2=O)cc1OC,inactive
7,CC12CCC(CC1)C(C)(C)O2,inactive
8,Nc1ccn([C@@H]2O[C@H](CO)[C@@H](O)C2O)c(=O)n1 (stereo partly specified),inactive
9,NS(=O)(=O)c1cc(-c2nn[nH]n2)c(NCc2cccs2)cc1Cl,inactive
10,COc1cnc(NS(=O)(=O)c2ccc(N)cc2)nc1,inactive
11,Nc1ccc(C(=O)Oc2ccccc2)c(O)c1,inactive
12,Cc1cc(=O)[nH]c(=S)[nH]1,inactive
13,S=P(N1CC1)(N1CC1)N1CC1,inactive
14,NC(=O)c1cccnc1,inactive
15,CCc1oc2ccccc2c1C(=O)c1cc(I)c(O)c(I)c1,inactive
16,C[C@H]1O[C@@H](n2cc(F)c(=O)[nH]c2=O)[C@H](O)[C@@H]1O,inactive
17,CN(C)CCOC(=O)C(c1ccccc1)C1(O)CCCC1 (stereo unspecified),inactive
18,COc1cc(O)cc(O)c1,inactive
19,CCCOc1ccc2c(c1)CC[C@@H]1[C@@H]2CC[C@]2(C)C(OC)CC[C@@H]12 (stereo partly specified),inactive

row,Structure (SMILES),Potency
1,O=C1C(O)=C(O)C(=O)C(O)=C1O,inactive
2,CC(=O)Nc1ccc(CC(=O)O)cc1,inactive
3,CCn1cc(C(=O)O)c(=O)c2cc(F)c(N3CCNC(C)C3)c(F)c21 (stereo unspecified),inactive
4,CCCCCCCCCCCC(=O)[O][Sn]([CH2]CCC)([CH2]CCC)[O]C(=O)CCCCCCCCCCC,inactive
5,CC[C@H](C)C(=O)O[C@H]1C[C@H](O)C=C2C=C[C@H](C)[C@H](CC[C@@H](O)C[C@@H](O)CC(=O)O)[C@H]21,inactive
6,C/C(=N\O)c1ccc(OCC(=O)N2CCCCC2)cc1,inactive
7,CCCC(O)C(CC)CO (stereo unspecified),inactive
8,CC(C)(CO)[C@@H](O)C(=O)NCCCO,inactive
9,Cc1cccc(C(=O)O)c1O,inactive
10,C=C[C@H]1CN2CC[C@H]1C[C@H]2[C@H](O)c1ccnc2ccc(OC)cc12,inactive
11,CC(C)=CCC/C(C)=C/CC/C(C)=C/CCC(=O)OC/C=C(\C)CCC=C(C)C,inactive
12,C/C(=C(\CCO)SS/C(CCO)=C(\C)N(C=O)Cc1cnc(C)nc1N)N(C=O)Cc1cnc(C)nc1N,inactive
13,Cc1c(Nc2ncccc2C(=O)O)cccc1C(F)(F)F,inactive
14,COC(=O)c1ccc(NC(C)=O)cc1OC,inactive
15,O=C(O)CN1C(=O)c2cccc3cccc(c23)C1=O,inactive
16,O=c1[nH]cnc2nc[nH]c12,inactive
17,CC(=O)Nc1ncc([N+](=O)[O-])s1,inactive
18,Cc1cc2nc3c(=O)[nH]c(=O)nc-3n(C[C@H](O)[C@H](O)[C@H](O)CO)c2cc1C,inactive
19,NS(=O)(=O)c1ccc(C(=O)O)cc1,inactive

# Experiment: qHTS for Inhibitors of the Functional Ribonucleoprotein Complex (vRNP) of Lassa (LASV) Arenavirus: Viability assay - alamar blue signal for LASV Primary Screen (AID 1347083); note: nearly all actives have a fitted effect of over 80% in size
# Conditions: cell viability, alamar blue fluorescence (LASV minigenome counter-screen); series mostly up to 57.5 µM
row,Structure (SMILES),Potency
1,CN=C(NC#N)NCCSCc1nc[nH]c1C,inactive
2,CCOC(=O)[C@H](CCc1ccccc1)N[C@@H](C)C(=O)N1CCC[C@H]1C(=O)O,inactive
3,O=C1O[C@H](CO)[C@@H](O)[C@H](O)[C@H]1O,inactive
4,Nc1ncnc2c1ncn2[C@@H]1O[C@H](CO)[C@@H](O)[C@H]1O,inactive
5,CNCC(O)c1ccc(O)c(O)c1 (stereo unspecified),inactive
6,COc1ccc(CCN(C)CCCN2CCc3cc(OC)c(OC)cc3CC2=O)cc1OC,inactive
7,CC12CCC(CC1)C(C)(C)O2,inactive
8,Nc1ccn([C@@H]2O[C@H](CO)[C@@H](O)C2O)c(=O)n1 (stereo partly specified),inactive
9,NS(=O)(=O)c1cc(-c2nn[nH]n2)c(NCc2cccs2)cc1Cl,inactive
10,COc1cnc(NS(=O)(=O)c2ccc(N)cc2)nc1,inactive
11,Nc1ccc(C(=O)Oc2ccccc2)c(O)c1,inactive
12,Cc1cc(=O)[nH]c(=S)[nH]1,inactive
13,S=P(N1CC1)(N1CC1)N1CC1,inactive
14,NC(=O)c1cccnc1,inactive
15,CCc1oc2ccccc2c1C(=O)c1cc(I)c(O)c(I)c1,inactive
16,C[C@H]1O[C@@H](n2cc(F)c(=O)[nH]c2=O)[C@H](O)[C@@H]1O,inactive
17,CN(C)CCOC(=O)C(c1ccccc1)C1(O)CCCC1 (stereo unspecified),inactive
18,COc1cc(O)cc(O)c1,inactive
19,CCCOc1ccc2c(c1)CC[C@@H]1[C@@H]2CC[C@]2(C)C(OC)CC[C@@H]12 (stereo partly specified),inactive

row,Structure (SMILES),Potency
1,O=C1C(O)=C(O)C(=O)C(O)=C1O,inactive
2,CC(=O)Nc1ccc(CC(=O)O)cc1,inactive
3,CCn1cc(C(=O)O)c(=O)c2cc(F)c(N3CCNC(C)C3)c(F)c21 (stereo unspecified),inactive
4,CCCCCCCCCCCC(=O)[O][Sn]([CH2]CCC)([CH2]CCC)[O]C(=O)CCCCCCCCCCC,inactive
5,CC[C@H](C)C(=O)O[C@H]1C[C@H](O)C=C2C=C[C@H](C)[C@H](CC[C@@H](O)C[C@@H](O)CC(=O)O)[C@H]21,inactive
6,C/C(=N\O)c1ccc(OCC(=O)N2CCCCC2)cc1,inactive
7,CCCC(O)C(CC)CO (stereo unspecified),inactive
8,CC(C)(CO)[C@@H](O)C(=O)NCCCO,inactive
9,Cc1cccc(C(=O)O)c1O,inactive
10,C=C[C@H]1CN2CC[C@H]1C[C@H]2[C@H](O)c1ccnc2ccc(OC)cc12,inactive
11,CC(C)=CCC/C(C)=C/CC/C(C)=C/CCC(=O)OC/C=C(\C)CCC=C(C)C,inactive
12,C/C(=C(\CCO)SS/C(CCO)=C(\C)N(C=O)Cc1cnc(C)nc1N)N(C=O)Cc1cnc(C)nc1N,inactive
13,Cc1c(Nc2ncccc2C(=O)O)cccc1C(F)(F)F,inactive
14,COC(=O)c1ccc(NC(C)=O)cc1OC,inactive
15,O=C(O)CN1C(=O)c2cccc3cccc(c23)C1=O,inactive
16,O=c1[nH]cnc2nc[nH]c12,inactive
17,CC(=O)Nc1ncc([N+](=O)[O-])s1,inactive
18,Cc1cc2nc3c(=O)[nH]c(=O)nc-3n(C[C@H](O)[C@H](O)[C@H](O)CO)c2cc1C,inactive
19,NS(=O)(=O)c1ccc(C(=O)O)cc1,inactive
